Reference: PubChem BioAssay AID1159580 (chemical genetic matrix, 2015)
The campaign covered roughly 5,500 compounds. About 2,000 (36%) were called active. Not shown: some 18% with an inconclusive outcome. Some of the results follow. Values without a mark were called inactive. No stated cut-off is given here; in the data, active means normalized growth mostly below about 0.91 (no sharp cut-off); inconclusive means no clear call, values can overlap the other calls; inactive means mostly above about 0.92.

Assay: chemical genetic growth profiling, strain panel (AID 1159580);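 further: tested at 20 µM; growth read once vehicle control cultures reached saturation at 30 °C; 1 = growth at the plate median or of vehicle wells; lower values mean less growth of the strain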
Conditions: growth OD
[1] = S. cerevisiae deletion strains, locus YAL013W, strain DEP1, hits give low values
[2] = S. cerevisiae deletion strains, locus YBR229C, strain ROT2, hits give low values
[3] = S. cerevisiae deletion strains, locus YDL101C, strain DUN1, hits give low values
[4] = S. cerevisiae deletion strains, locus YDR150W, strain NUM1, hits give low values
[5] = S. cerevisiae deletion strains, locus YEL061C, strain CIN8, hits give low values
[6] = S. cerevisiae deletion strains, locus YGR078C, strain PAC10, hits give low values
[7] = S. cerevisiae deletion strains, locus YHR030C, strain SLT2, hits give low values
[8] = S. cerevisiae deletion strains, locus YHR087W, strain rtc3, hits give low values
[9] = S. cerevisiae deletion strains, locus YJR043C, strain POL32, hits give low values
[10] = S. cerevisiae deletion strains, locus YJR075W, strain HOC1, hits give low values
[11] = S. cerevisiae deletion strains, locus YLR039C, strain RIC1, hits give low values
[12] = S. cerevisiae deletion strains, locus YLR058C, strain SHM2 (second series), hits give low values
[13] = S. cerevisiae deletion strains, locus YLR085C, strain ARP6, hits give low values
[14] = S. cerevisiae deletion strains, locus YLR262C, strain YPT6, hits give low values
[15] = S. cerevisiae deletion strains, locus YML094W, strain GIM5, hits give low values
[16] = S. cerevisiae deletion strains, locus YMR219W, strain ESC1, hits give low values
[17] = S. cerevisiae deletion strains, locus YNL153C, strain GIM3, hits give low values
[18] = S. cerevisiae deletion strains, locus YNL298W, strain CLA4 (second series), hits give low values
[19] = S. cerevisiae deletion strains, locus YNL322C, strain KRE1, hits give low values
[20] = S. cerevisiae deletion strains, locus YNR030W, strain Alg12, hits give low values
[21] = S. cerevisiae deletion strains, locus YPL055C, strain LGE1, hits give low values
[22] = S. cerevisiae deletion strains, locus YPL241C, strain CIN2, hits give low values
[23] = S. cerevisiae deletion strains, locus YPR135W, strain CTF4, hits give low values

In the case of `Nc1ccc(Sc2cc(Cl)ccc2Cl)nc1`, the normalized growth [1] is reported as 0.947, the normalized growth [2] is reported as 0.906 (active) and the normalized growth (S. cerevisiae deletion strains, locus YCL061C, strain MRC1, hits give low values) is reported as 0.958. It also gave a normalized growth [3] of 0.963, a normalized growth [4] of 0.843 and a normalized growth [5] of 0.916. For the same compound, the normalized growth [6] was 0.911 (active), the normalized growth [7] was 0.341 (active) and the normalized growth [8] was 0.898 (active). For the same compound, the normalized growth (S. cerevisiae deletion strains, locus YJL187C, strain SWE1, hits give low values) was 0.928 (active), the normalized growth [9] was 0.932 and the normalized growth [10] was 0.827 (active). The normalized growth (S. cerevisiae deletion strains, locus YKL190W, strain CNB1, hits give low values) was 0.762 (active), the normalized growth [11] was 0.398 (active) and the normalized growth [12] was 0.929 (active). For the same compound, the normalized growth [13] was 0.383 (active), the normalized growth [14] was 0.348 (active) and the normalized growth [15] was 0.828 (active). The normalized growth [16] was 0.958, the normalized growth (S. cerevisiae deletion strains, locus YMR307W, strain GAS1, hits give low values) was 0.454 (active) and the normalized growth [17] was 0.934. The normalized growth [18] was 0.781 (active), the normalized growth [19] was 0.97 and the normalized growth [20] was 0.785 (active). For the same compound, the normalized growth (S. cerevisiae deletion strains, locus YOL006C, strain TOP1, hits give low values) was 0.594 (active), the normalized growth [21] was 0.99 and the normalized growth [22] was 0.737 (active). For the same compound, the normalized growth [23] was 0.497 (active).

Work on `Cc1noc(C)c1C(=O)N1CCOCC1` yielded a normalized growth [1] of 1, a normalized growth [2] of 0.998 and a normalized growth [3] of 1. For the same compound, the normalized growth [4] was 0.971, the normalized growth [5] was 1.01 and the normalized growth [6] was 1. The normalized growth [7] was 1.07, the normalized growth [8] was 1 and the normalized growth [9] was 1. It also gave a normalized growth [10] of 1, a normalized growth [11] of 1.03 and a normalized growth [12] of 1. For the same compound, the normalized growth [13] was 1.04, the normalized growth [14] was 1.01 and the normalized growth [15] was 1.02. For the same compound, the normalized growth [16] was 0.993, the normalized growth (S. cerevisiae deletion strains, locus YMR263W, strain SAP30, hits give low values) was 0.982 and the normalized growth [17] was 0.996. For the same compound, the normalized growth [18] was 1.02, the normalized growth [19] was 0.995 and the normalized growth [20] was 1.02. For the same compound, the normalized growth [21] was 1, the normalized growth [22] was 1.06 and the normalized growth [23] was 1.02. The normalized growth (S. cerevisiae strains, strain wild type, hits give low values) was 1.01.
